Shown is part of a subset that was picked to be rich in hits.
Tg IFNy HTS – inhibitors of Toxoplasma gondii growth with IFN-gamma; Toxoplasma gondii growth in IFN-gamma-treated host cells; stronger effect = lower value; activity change, negative = inhibition, % (no concentration beside the values); 3.8% of 69,000 active; in the data active means activity change below about -70%, passing the limit was not always enough;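 further: host cells are HeLa cells infected with Toxoplasma gondii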
Active calls of the source: *; ! = a repeat was not active.

SMILES	Tg IFNy HTS
Cc1ccsc1[C@@H]1CCN(C(=O)c2cccc(=O)[nH]2)C[C@H]1O	1
Cc1ccccc1-c1ccc(C2[C@@H]3CN(S(=O)(=O)Cc4ccccc4)C[C@H]2N3)cc1 (some centres not stated)	-77*
Cc1cnn(Cc2nc(-c3ccc(NC(=O)c4ccc(F)cc4)cc3)oc2C)c1	-82*
CC(c1cccc(-c2ccc3[nH]c(=O)[nH]c(=O)c3c2)c1)N1CCCC1 (configuration not stated)	-71*
OCC(O)CN1CCN(c2ccccc2)CC1 (configuration not stated)	-5
CN1c2ccc(-c3ccccc3)cc2[C@@H]2[C@@H](CCN2C(=O)CC2CC2)[C@@H]1CO	-47
O=C1OC(CN2CCOCC2)CN1/N=C/c1ccc([N+](=O)[O-])o1 (configuration not stated)	-11
CCc1ccccc1NC(=O)N1CCC2(CC1)c1cccn1-c1ccc(C)cc1N2CC	206
C=CCNC(=O)c1ccc(-c2cnc3ccccc3c2)o1	-82*
Cc1ccc(-c2nc(NC(=O)c3cncc(-c4cccs4)c3)sc2C)cc1Cl	-21
Cn1nccc1-c1cc(C(=O)Nc2nc(-c3ccccn3)cs2)c2ccccc2n1	-101*
COc1ccc2oc(=O)c(C(=O)Nc3c(C)n(C)n(-c4ccccc4)c3=O)cc2c1	29
CC(C)NC(=O)N1Cc2cc(C(=O)NC3CCC3)nc(-c3cccc(-c4cncnc4)c3)c2[C@@H]1CCO	5
CCNc1ncc(C(=O)N[C@@H]2CC[C@@H](N)C2)cn1	-5
COc1cccc(S(=O)(=O)Nc2ccc3c(c2)CCC(=O)N3CC(C)C)c1	-52
CC(=O)[C@H]1[C@H](C#N)C[C@H]2[C@@H]3CC=C4C[C@@H](O)CC[C@]4(C)[C@H]3CC[C@@]21C	-84*
COc1ncccc1CN1CCc2cc(C(=O)O)c(C)nc2CC1	-17
CN1CCN(CCCN2c3ccccc3Sc3ccc(C(F)(F)F)cc32)CC1	-80*!
Cc1nc(COC[C@]23COC[C@H]2CN(C(=O)c2ccccn2)C3)cs1	10
O=[N+]([O-])c1cc(/C=N/n2cnnc2)ccc1N1CCCC1	-90*
Cc1nc(C(C)C)cc(N2CCC(Cn3ccnc3)CC2)n1	-9
O=C(Nc1ccccc1C(=O)Nc1cccc2ccccc12)Nc1cccc2ccccc12	135
c1coc(-c2ccc(-c3nccn3CCn3cccn3)cc2)c1	-3
CCCCC(=O)N1CCC(C(=O)NCCc2csc(-c3ccccc3)n2)CC1	21
CCn1c(C2CCN(C(=O)COCC3CCCCO3)CC2)nn(C)c1=O (configuration not stated)	6
SMILES	Tg IFNy HTS
c1cn(Cc2ccc(-n3cncn3)cc2)c(-c2ccc3nonc3c2)n1	-39
C=CCn1nc(C(=O)N2CCCCC2)c2c1CCC(NCC1(N3CCCCC3)CCCC1)C2 (configuration not stated)	22
CC(C)O[C@H]1CN(c2nccc(CCC(F)(F)F)n2)C[C@@H]1O	2
Cc1c(CNC(=O)Nc2ccccc2)sc2ccccc12	-79*
CN1CCN(CCCN(C)CC(C)(C)c2ccc(Cl)cc2)CC1	-9
O=C(Cn1ncc2c(N3CCN(c4ccccn4)CC3)ncnc21)Nc1cccc(Cl)c1	-50
FC(F)(F)c1ccc(C2=NCCO2)cc1	25
CC(C)Oc1ncnc2c1CCN(S(=O)(=O)c1cccs1)CC2	-56
CCOC(=O)c1[nH]c(C)c(S(=O)(=O)NC2CCCCNC2=O)c1C (configuration not stated)	-95*
Cc1ccc(NC(=O)N2CCC(c3nc(C(=O)N4CCCC4)c(C)o3)CC2)c(Cl)c1	10
CNCCCN1c2ccccc2CCc2ccccc21	-83*!
CC1=C(C(=O)NCCCN2CCCC2)C2(CCN(S(=O)(=O)c3cccs3)CC2)OC1=O	6
COc1ccc(-c2nc(CN(Cc3ccccn3)CC3CCCO3)c(C)o2)c2ccccc12 (configuration not stated)	5
Cc1cc(C)c(N2C(=O)C3C(c4ccccc4)C=CC(c4ccccc4)C3C2=O)c(C)c1 (configuration not stated)	-99*
O=C(NCc1ccncc1)C1CC12CCN(C(=O)c1ccccc1)C2 (configuration not stated)	9
CC(C)(C)C1CCC(CC2C(=O)C(=O)c3ccccc3C2=O)CC1 (configuration not stated)	-86*
Cc1cc(C(=O)Nc2ccc(N3CCOCC3)cc2)nn1C	219
CC(C)N1CC(C(=O)N(C)C)C2(CCc3ccccc3C2O)C1 (configuration not stated)	83
COc1cc(OC)c(NC(=O)c2nc(Nc3ccc(C)cc3)c3ccccc3n2)cc1Cl	35
COC[C@@H]1CCC[C@]12CN(S(=O)(=O)c1cccs1)CCO2	-49
CCc1cnc(N2CCC3(CC2)CC(c2ccccc2)C(=O)N3)nc1 (configuration not stated)	-10
Cc1ccc(Nc2ncc(C(=O)NC(C)c3cn(C)nc3C)c(C)n2)cc1 (configuration not stated)	7
Cc1nccc(-c2cccc(-n3ccnc3-c3ccco3)c2)n1	-4
CSc1cccc(NC(=O)Cn2c(=O)cc(C(=O)N3CCCC3)c3ccccc32)c1	5
CCOC(=O)c1oc2ccccc2c1NC(C)=O	16
SMILES	Tg IFNy HTS
O=C(NCCc1csc(-c2ccc(F)cc2)n1)c1cccc(Cl)c1	-46
N#Cc1ccc(C(=O)N2CCc3ncc(Cn4cccn4)n3CC2)cc1	-7
CCS(=O)(=O)N1CCCn2cnc(COCC3CC3)c2C1	-10
COc1cccc(NC(=O)CC2NCCNC2=O)c1 (configuration not stated)	46
Cc1csc2ncc(C(=O)N3CCc4sccc4C3c3cccs3)c(=O)n12 (configuration not stated)	-7
Cc1cc(Cl)ccc1NC(=O)Cn1ncc2c(N3CCN(c4ccccn4)CC3)ncnc21	64
CN(C)C1CCN(S(=O)(=O)c2cccc(F)c2)C(C(=O)O)C1 (configuration not stated)	-3
Cc1cc(CNC(=O)c2cn(Cc3cccc4ccccc34)nn2)n[nH]1	-5
COC(=O)c1ccccc1-c1ccccc1C(=O)OC	-59
Cc1ccc(C(=O)O)cc1NC(=O)c1cccs1	-3
CC1CCCCC1NC(=O)CN1CCN(C)CC1 (configuration not stated)	-3
COCC(=O)N1CC[C@@H]2CO[C@H](CN3CCN(C)CC3)[C@@H]2C1	-4
O=C(Nc1ccc(OC(F)(F)F)cc1)Nc1cc(-c2ccco2)[nH]n1	-6
CCCCS(=O)(=O)N1CCC2(CC2C(=O)N(C)Cc2ccccn2)C1 (configuration not stated)	114
Nc1ncnc2c1c(-c1cccc(OCc3ccccc3)c1)cn2C1CC(CN2CCCC2)C1 (configuration not stated)	-74*
O=C(CN1CCC(c2ccccc2)CC1)Nc1nnc(C2CCCCC2)s1	3
Cc1ccc(-c2ccc(-c3ccn[nH]3)cc2)c(N)n1	-81*
CCn1cnnc1CCNc1cc(OC)ncn1	10
O=C(Nc1ccccc1)[C@@H]1CCS(=O)(=O)[C@H]2CN(Cc3ccc(F)cc3)C[C@@H]12	-6
c1ccc2c(CC3=NCCN3)cccc2c1	-1
CC(O)CN(Cc1c(-c2ccco2)[nH]c2ncccc12)CC(C)O (configuration not stated)	241
C[C@@H]1CCCCO[C@@H](CN(C)S(=O)(=O)c2ccc(Cl)cc2)[C@@H](C)CN([C@@H](C)CO)C(=O)c2cc(NC(=O)Nc3ccc(C(F)(F)F)cc3)ccc2O1	176
CCS(=O)(=O)N1C[C@@H](C(=O)NC(C)C)[C@@]2(Cc3ccccc3C(=O)N2)C1	38
O=S(=O)(c1ccc(F)cc1)N1C[C@@H]2OCCN(c3ncc(F)cn3)[C@H]2C1	-2
COc1ccc(F)c(CN2CCC(NS(C)(=O)=O)CC2)c1Cl	4
CC1Cc2ccccc2N1S(=O)(=O)c1cc2c3c(c1)CCC(=O)N3CCC2 (configuration not stated)	4

Assay outcomes: PubChem BioAssay, Broad Institute
